{"source": "PubChem BioAssay AID588726", "about": "(The Scripps Research Institute Molecular Screening Center, 2011)", "note": "In all, about 360,000 compounds went through this assay and about 8,200 (2.3%) were called active. What follows is part of a selection rich in actives, with near analogues and random picks from the rest. Values without a mark were called inactive. Rule as the data show it: active = inhibition above about 27%; inactive = the rest."}
{"molecular_target": "Fructose-bisphosphate aldolase (Mycobacterium tuberculosis (strain ATCC 25618 / H37Rv)) (UniProt P9WQA3)", "sequence (P9WQA3 whole entry, looked up)": "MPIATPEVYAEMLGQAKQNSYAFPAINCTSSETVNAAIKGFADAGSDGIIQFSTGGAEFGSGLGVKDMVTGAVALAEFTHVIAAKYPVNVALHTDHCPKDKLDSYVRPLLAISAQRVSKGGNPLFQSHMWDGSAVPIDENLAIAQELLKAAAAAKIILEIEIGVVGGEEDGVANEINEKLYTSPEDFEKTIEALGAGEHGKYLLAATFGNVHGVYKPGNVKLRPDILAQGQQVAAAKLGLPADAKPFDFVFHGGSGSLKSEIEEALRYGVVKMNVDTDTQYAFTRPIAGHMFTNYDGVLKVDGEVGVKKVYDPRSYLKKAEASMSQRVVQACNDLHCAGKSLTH", "test": "Mtb FBA enzyme inhibitors, primary screen, biochemical, fluorescence, strain H37Rv (AID 588726);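 also: 0% = vehicle and 100% = reference inhibitor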", "details": "purified M. tuberculosis FBA, fluorescence read-out, at 1 µM, hits give high values"}
{"molecule": "Cc1cc(=O)oc2c(C(=O)c3ccccc3)c(OCC(N)=O)ccc12", "inhibition": "0.48%"}
{"molecule": "CCOC(=O)CSc1nc2c(c(=O)n(Cc3ccccc3Cl)c(=O)n2C)n1C", "inhibition": "88% (active)"}
{"molecule": "CCCc1cc(=O)[nH]c(SCC(=O)Nc2ccc(S(=O)(=O)N3CCCC3)cc2)n1", "inhibition": "1.25%"}
{"molecule": "CC=CCn1c(SCCCc2ccccc2)nc2c1c(=O)[nH]c(=O)n2C", "inhibition": "4.11%"}
{"molecule": "Cc1c(NC(=O)c2cc(-c3ccc(Cl)s3)nc3ccccc23)c(=O)n(-c2ccccc2)n1C", "inhibition": "13%"}
{"molecule": "O=C(O)C1CCCCC1C(=O)N1CCN(S(=O)(=O)c2ccc(F)cc2)CC1", "note": "(stereo unspecified)", "inhibition": "-1.39%"}
{"molecule": "COC(=O)C1=C(C)N(Cc2ccccc2)C(=NCCCOC(C)C)N[C@H]1c1ccccc1", "inhibition": "-0.81%"}
{"molecule": "CCN(CC)CCNCc1ccc(OCc2ccc(Cl)nc2)c(OC)c1", "inhibition": "-0.85%"}
{"molecule": "CN(Cc1ccccc1)CC(O)COc1ccc(CNCc2cc3ccccc3s2)cc1", "note": "(stereo unspecified)", "inhibition": "0.16%"}
{"molecule": "CC(=O)c1ccc(N2CCN(CC(O)c3ccccc3)CC2)cc1", "note": "(stereo unspecified)", "inhibition": "-0.54%"}
{"molecule": "COc1cc(NC(=O)CSC(=S)N2CCCC2)c(OC)cc1Cl", "inhibition": "9.36%"}
{"molecule": "CCn1c(SCC(=O)Nc2nc(C)cs2)nnc1C(C)NC(=O)c1ccccc1", "note": "(stereo unspecified)", "inhibition": "0.82%"}
{"molecule": "CNc1nc(-c2ccccc2)cc(-c2ccccc2)n1", "inhibition": "29.2% (active)"}
{"molecule": "C=CCn1cc(C(=O)NCc2ccc(Cl)cc2)c(=O)c2cc(S(=O)(=O)N(CC)CC)ccc21", "inhibition": "3.32%"}
{"molecule": "CC1CN(/C=C/C(=O)C(F)(F)F)CC(C)O1", "note": "(stereo unspecified)", "inhibition": "-2.87%"}
{"molecule": "C[N+]1(CCNC(=O)/C=N/O)CCCCC1", "inhibition": "4.51%"}
{"molecule": "Cc1cc(C(F)(F)F)c(C#N)c(SCC(=O)NC2CC2)n1", "inhibition": "1.94%"}
{"molecule": "COc1ccc2c(c1)c1nc3n(c(=O)c1n2CC(=O)Nc1ccccc1)CCS3", "inhibition": "8.41%"}
{"molecule": "Cc1nc2ccccn2c(=O)c1NC(=O)c1cccs1", "inhibition": "3.76%"}
{"molecule": "O=C(NCc1cccnc1)c1cc(C2CCCN(C(=O)C3CCCCC3)C2)on1", "note": "(stereo unspecified)", "inhibition": "1.09%"}
{"molecule": "N#CC1(Nc2ccc(-c3ccc(Cl)cc3)cc2)CCCC1", "inhibition": "-1.27%"}
{"molecule": "CSc1ccc(CN2C(=O)NC3(CCCCCC3)C2=O)cc1", "inhibition": "6.55%"}
{"molecule": "CC[C@@H]1Cc2cc(O)ccc2C2=C1c1ccc(O)cc1C[C@H]2CC", "inhibition": "89.3% (active)"}
{"molecule": "Cn1c(-c2ccc(C(=O)c3ccccc3)s2)nc2ccccc21", "inhibition": "1.32%"}
{"molecule": "O=C(O)c1n[nH]nc1-c1ccccc1", "inhibition": "113% (active)"}
{"molecule": "O=[N+]([O-])c1cnc2ccc3ccccc3c2c1", "inhibition": "1.36%"}
{"molecule": "COc1ccc(C(C)=O)cc1CSc1nc2nc(C)cc(C)n2n1", "inhibition": "-0.02%"}
{"molecule": "O=C(Nc1ncc2c(n1)-c1ccccc1OC2)c1ccc(Cl)cc1", "inhibition": "97.1% (active)"}
{"molecule": "CC(C)C(=O)N1CCC2(CC1)Oc1ccc(F)cc1C(=O)C21CC(c2ccccc2)=NO1", "note": "(stereo unspecified)", "inhibition": "4.59%"}
{"molecule": "C[C@@H]1C(c2ccc(F)cc2)=NN(c2ccc(Br)cc2)[C@H]1C(=O)N1CCOC1=O", "inhibition": "20.3%"}
{"molecule": "CCOc1ccc(S(=O)(=O)NCCC(=O)NCC2CCCO2)cc1", "note": "(stereo unspecified)", "inhibition": "-1.07%"}
{"molecule": "CC(=O)N1N=C(c2ccncc2)OC1(Cc1ccccc1)Cc1ccccc1", "inhibition": "46.8% (active)"}
{"molecule": "CC(=O)c1nn(-c2ccccc2)c(=Nc2ccccc2)cc1C", "inhibition": "2.4%"}
{"molecule": "CCSc1ccccc1C(=O)NCc1ccc(OC)cc1", "inhibition": "-3.44%"}
{"molecule": "CCc1n[nH]c(=S)n1/N=C/c1c[nH]c2ccc(Br)cc12", "inhibition": "4.89%"}
{"molecule": "CCOC(=O)N1CCC(NC(=O)CCc2cn(C)c3ccccc23)CC1", "inhibition": "8.05%"}
{"molecule": "CC(C)n1c(CN2CCN(Cc3ccccc3)CC2)nc2ccccc21", "inhibition": "3.41%"}
{"molecule": "CCc1cccc(C)c1NC(=O)COC(=O)Cc1ccsc1", "inhibition": "4.93%"}
{"molecule": "Cc1ccc(NC(=O)CSc2nnc(CNC(=O)c3ccccc3F)o2)cc1", "inhibition": "0.75%"}
{"molecule": "Nc1cccc(-c2cc(-c3ccccc3)nc(-c3cccc(N)c3)n2)c1", "inhibition": "16.1%"}
{"molecule": "O=C(NCCN1CCOCC1)c1c(F)c(F)c(F)c(F)c1F", "inhibition": "-2.22%"}
{"molecule": "O=C(O)c1cccnc1Sc1ncnc2sc3c(c12)CCC3", "inhibition": "53.6% (active)"}
{"molecule": "CCOC(=O)CNc1nc2ccccc2n2c(C)nnc12", "inhibition": "-1.1%"}
{"molecule": "COc1ccc(CCNS(=O)(=O)c2ccc(F)cc2)cc1OC", "inhibition": "0.71%"}
{"molecule": "CCOc1ccc(-c2nnc(-c3ccco3)o2)cc1", "inhibition": "54% (active)"}
{"molecule": "Cc1nc(C(=O)NCc2ccccc2)sc1C1(C)CC(c2cccnc2)=NO1", "note": "(stereo unspecified)", "inhibition": "-0.93%"}
{"molecule": "O=c1[nH]c(-c2ccccc2)c(-c2ccccc2)[nH]1", "inhibition": "133% (active)"}
{"molecule": "CCc1nn(CCCC(=O)NCc2ccc(C)cc2)c(=O)c2cc3occc3n12", "inhibition": "-0.41%"}
{"molecule": "CCCCc1nc(NCc2ccccc2)c(C#N)c2c1CCCC2", "inhibition": "0.15%"}
{"molecule": "COc1ccccc1C(=O)COC(=O)CNS(=O)(=O)c1ccc(NC(C)=O)cc1", "inhibition": "0.46%"}
{"molecule": "COc1ccccc1OCC(=O)OCc1cc(-c2ccco2)on1", "inhibition": "2.93%"}
{"molecule": "COc1ccc(OCCNC(=O)c2cc(C3CC3)nc3c2cnn3C(C)C)cc1", "inhibition": "7.43%"}
{"molecule": "Cc1cccc(NC(=O)c2ccc(S(=O)(=O)N(C)CC3CCCO3)cc2)c1C", "note": "(stereo unspecified)", "inhibition": "-3.44%"}
{"molecule": "CSc1ccc(CN2CCC2(C)C(=O)NCc2ccccc2Br)cc1", "note": "(stereo unspecified)", "inhibition": "-0.17%"}
{"molecule": "CC1(C(=O)NCc2ccc(F)c(F)c2)Cc2c(-c3ccc4c(c3)OCO4)ccnc2O1", "note": "(stereo unspecified)", "inhibition": "44.6% (active)"}
{"molecule": "COc1ccc(C(=O)C2CCCN(C(=O)c3cnsn3)C2)c(C)c1", "note": "(stereo unspecified)", "inhibition": "2.56%"}
{"molecule": "CCN(CC)CCCNC(=S)N(CCO)Cc1cc2cc3c(cc2[nH]c1=O)OCO3", "inhibition": "13.2%"}
{"molecule": "Cc1ccc(C)c(S(=O)(=O)N2CC(=O)Nc3ccccc32)c1", "inhibition": "31.2% (active)"}
{"molecule": "C/C(=N\\NC(=O)c1ccc(CSc2nc(C)cc(C)n2)cc1)C1CCCCC1", "inhibition": "-4.8%"}
{"molecule": "COc1ccc(-c2cc(C(=O)Nc3ccccc3O)c3ccccc3n2)cc1", "inhibition": "28.8% (active)"}
{"molecule": "COc1ccc(CC(NC(C)=O)C(=O)N2CCN(C(=O)Nc3cccc(Cl)c3)CC2)cc1OC", "note": "(stereo unspecified)", "inhibition": "1.24%"}
{"molecule": "Cc1nc(COc2cc3oc(=O)cc(C)c3cc2Cl)cs1", "inhibition": "27.6% (active)"}
{"molecule": "COC(=O)c1cn(C(=O)c2ccc(Cl)cc2)c2ccccc12", "inhibition": "-0.26%"}
{"molecule": "COCCCNC(=S)NCCNc1nc2cc(C)c(C)cc2cc1C#N", "inhibition": "27.3% (active)"}
{"molecule": "CC[C@]12c3[nH]c4cc(CCC(=O)N(C)C)ccc4c3CCN1C(=O)[C@@H](CC(=O)NCC13CC4CC(CC(C4)C1)C3)C[C@@H]2C(=O)N1CCN(C(=O)C2CC2)CC1", "inhibition": "0.95%"}
{"molecule": "O=C(Nc1ccc2nccnc2c1)c1ccco1", "inhibition": "50.1% (active)"}
{"molecule": "Cc1cc(C(=O)OC(C)C(=O)Nc2cccc(S(=O)(=O)N3CCOCC3)c2)c(C)o1", "note": "(stereo unspecified)", "inhibition": "-3.62%"}
{"molecule": "CCN(CC(=O)NCc1cccs1)c1nnnn1-c1ccccc1", "inhibition": "-0.27%"}
{"molecule": "CCC(=O)c1ccc(OC(=O)/C=C/c2cc(OC)c(OC)c(OC)c2)cc1", "inhibition": "4.81%"}
{"molecule": "O=C(c1cc(-c2ccco2)nc2ccccc12)N(Cc1nnc(-c2ccc(Cl)cc2)o1)C1CC1", "inhibition": "46.8% (active)"}
{"molecule": "Cc1ccccc1CSc1nnc(Cn2c(=O)sc3ccccc32)n1C", "inhibition": "3.39%"}
{"molecule": "COCCn1c(SCC(=O)N2CCCCCC2)nc2c(c1=O)SCC2", "inhibition": "-1.33%"}
{"molecule": "O=C(NCCN1CCOCC1)c1ccc2c(c1)N(Cc1ccc(Cl)cc1)CCS2", "inhibition": "32.2% (active)"}
{"molecule": "COc1ccc(S(=O)(=O)N2CCOC2CNC(=O)C(=O)NCc2ccc(F)cc2)cc1", "note": "(stereo unspecified)", "inhibition": "-0.16%"}
{"molecule": "Cc1ccc(S(=O)(=O)NCC(=O)OCC(=O)N2CCc3ccccc32)cc1", "inhibition": "0.04%"}
{"molecule": "COc1cc(/C=C/C(=O)O)cc(S(=O)(=O)Nc2ccccc2SC)c1OC", "inhibition": "-0.58%"}
{"molecule": "CCOC(=O)c1c(CN2CCOCC2)n(-c2ccccc2)c2ccc(O)cc12", "inhibition": "-1.31%"}
{"molecule": "CCc1nc(N2CCN(C(C)=O)CC2)c2c3c(sc2n1)CCCC3", "inhibition": "-1.16%"}
{"molecule": "COc1ccc2c(c1)C(=C(C#N)C#N)C(=O)N2CCc1ccccc1", "inhibition": "0.52%"}
{"molecule": "CCOC(=O)c1cc2cc(-c3c(C(=O)OCC)oc4cc(O)cc(O)c4c3=O)ccc2o1", "inhibition": "0.2%"}
{"molecule": "CC(=O)NC(NC(=S)Nc1c(C)n(C)n(-c2ccccc2)c1=O)C(Cl)(Cl)Cl", "note": "(stereo unspecified)", "inhibition": "4.91%"}
{"molecule": "COc1ccc2[nH]c3nc(SCC(=O)NC4CC4)nnc3c2c1", "inhibition": "-8.79%"}
{"molecule": "Cc1csc(NC(=O)C2CCN(S(=O)(=O)c3ccccc3)CC2)n1", "inhibition": "-1.66%"}
{"molecule": "CC(Oc1ccc(F)cc1)C(=O)N1CCN(c2ncccn2)CC1", "note": "(stereo unspecified)", "inhibition": "1.68%"}
{"molecule": "CCn1c(=N)c(S(=O)(=O)c2ccc(F)cc2)cc2c(=O)n3ccccc3nc21", "inhibition": "20.8%"}
{"molecule": "COc1ccccc1C(=O)Nc1cccc(C(=O)N2CCOCC2)c1", "inhibition": "3.07%"}
{"molecule": "CC(C)OC(=O)c1ccc(COc2ccc3ccc(=O)oc3c2)o1", "inhibition": "17.9%"}
{"molecule": "Cc1cc(=O)oc2c3c(cc(OCC(=O)NCC(O)c4ccccc4)c12)OC(C)(C)CC3", "note": "(stereo unspecified)", "inhibition": "49.2% (active)"}
{"molecule": "Cc1ccc(NC(=O)CN(C)C(=O)c2ccc(Br)o2)cc1", "inhibition": "0.61%"}
{"molecule": "CC(C)C1CCN(C(=O)C2CCC(=O)N(C3CCCCCC3)C2)CC1", "note": "(stereo unspecified)", "inhibition": "-1.51%"}
{"molecule": "CCc1cc(=O)oc2cc(OCC(=O)N3CCCc4ccccc43)ccc12", "inhibition": "5.17%"}
{"molecule": "CC(=O)N1CCN(C(=O)c2cc(-c3ccc(Cl)s3)nc3ccccc23)CC1", "inhibition": "83.4% (active)"}
{"molecule": "CCCS(=O)(=O)Nc1ccc(-c2cn3c(n2)SCC3)cc1", "inhibition": "0.71%"}
{"molecule": "Cc1nc(NNC(=O)c2ccccc2)cc(-c2ccccc2)n1", "inhibition": "1.26%"}
{"molecule": "COc1ccc(C(CNC(=O)CSc2ccccc2)N2CCOCC2)cc1", "note": "(stereo unspecified)", "inhibition": "2.08%"}
{"molecule": "Cc1cc(=O)oc2c1ccc1ccccc12", "inhibition": "37% (active)"}
